KCNQ2 pot – KCNQ2 (rat) channel potentiation | O88943 | CHO-K1 KCNQ2, FluxOR thallium flux fluorescence; stronger effect = higher value | B-score at 10 µM | 0.54% of 310,000 active;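 active = fluorescence ratio B-score at least 3 SD of library B-scores, with initial fluorescence B-score within 3 of them, cut at about 5.3 in these data; same plate scores as AID 2156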;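 also: B-score of peak minus minimum over baseline fluorescence ratio after K+ and Tl+ stimulus; positive B-score means potentiation of KCNQ2 with more thallium influx and brighter signal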
KCNQ2 block – inhibitors of rat KCNQ2 potassium channel | CHO-K1 KCNQ2, FluxOR thallium flux, 20 min; stronger effect = lower value | B-score at 10 µM | O88943 | 1.1% of 310,000 active;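 active = fluorescence ratio B-score at most minus 3 library SDs, with starting brightness B-score within 2 library SDs, cut at about -5.5 in these data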
* hit, by the source's call; i = inactive; . = no result shown. Compounds with a hit are over-represented: about 1.6% of the library has one in this group of screens.

SMILES	KCNQ2 pot	KCNQ2 block
COc1ccc(NC(=O)N/C=C/c2ccco2)cc1	0.31	i
CCN(CC)c1ccc2cc(S(=O)(=O)c3ccc(Cl)cc3)c(=O)oc2c1	-6.19	-6.19*
CC(C)(C)n1nc2c(c1NC(=O)c1cc3ccccc3o1)CS(=O)(=O)C2	.	i
Cc1ccc(NC(=O)c2cc(C)nc3ccccc23)c(C)c1	-5.9	-5.9*
Cc1ccc(S(=O)(=O)c2c(C)nn(C(C)(C)C)c2OC(=O)CC(C)C)cc1	-7.6	-7.6*
N/C(=N\OC(=O)CC1CCCCC1)c1cccc([N+](=O)[O-])c1	10.4*	i
C/C(=N/NC(=O)c1ccc(C)nc1)c1ccc2c(c1)CCCC2	.	i
CCOC(=O)c1sc(-c2ccc(Cl)cc2Cl)nc1O	.	i
COc1cc(/C=N/NC(=O)c2c(-c3ccccc3)noc2C)ccc1O	.	i
O=S(=O)(Nc1ncccn1)c1ccc(NC(=S)Nc2ccccc2Cl)cc1	0.05	i
Oc1ccc(/C=N/Nc2nc(N3CCCC3)nc(N3CCCC3)n2)cc1O	.	i
CCCCCC(=O)Nc1cccc(C2=NOC3(C2)C[C@H](C(N)=O)N(C(=O)c2ccccc2C(=O)c2ccccc2)C3)c1 (some centres undefined)	0.59	i
O=C(NC1CCCN(CCc2ccccc2)C1)C1CCCC1 (centres undefined)	-6.77	-6.77*
N#Cc1ccc(-c2nc3ccc(Br)cc3c(=O)n2O)cc1	4.23	i
C=CCc1ccc(OCCCNC2CCCC2)c(OC)c1	.	i
Cc1cccc(N/C(N)=N/c2nc(CSc3ccc(Cl)cc3)cc(=O)[nH]2)c1	2.34	i
CCOC(=O)Cc1csc(N/N=C\c2ccccc2OC)n1	0.84	i
O=c1c2ccccc2nc(SCc2nnc(-c3ccccc3)o2)n1-c1ccc(F)cc1F	-6.43	-6.43*
Cc1cccc(NCc2nc3ccccc3n2C)c1	0.47	i
N#C/C(=C\c1cc(Cl)ccc1O)C(=O)NC1CCCCC1	.	i
CCOC(=O)CC1C(=O)NCCN1c1nc2ccc(C)cn2c(=O)c1/C=C1\SC(=S)N(CC(C)C)C1=O (centres undefined)	.	i
COc1cc(/C=N/NC(=O)CSc2n[nH]c(=O)[nH]c2=O)cc(OC)c1O	.	i
O=C(NCC1CCCO1)c1cccc(S(=O)(=O)N(Cc2ccccc2)c2ccccc2)c1 (centres undefined)	0.01	i
CCCn1nc([N+](=O)[O-])c(C(C#N)c2nc3ccccc3o2)c(Cl)c1=O (centres undefined)	.	i
O=C(/C=C/c1ccccc1)c1ccc2c(c1)OCO2	.	i
SMILES	KCNQ2 pot	KCNQ2 block
CCOC(=O)c1cc2c(c(CSc3nc4ccccc4c(=O)n3Cc3ccco3)c1)OCOC2	-5.64	-5.64*
CC1CCN(c2c([N+](=O)[O-])nn(-c3ccc4c(c3)OCCO4)[n+]2[O-])CC1	-5.58	-5.58*
O=Cc1cccc(OCc2cccc3ccccc23)c1	0.06	i
CCOc1ccccc1CNc1nnnn1C	0.52	i
Cc1ccc(NC(=S)N2CCC(NC(=O)c3ccc(C)cc3)CC2)cc1	.	i
COc1ccc(OCc2nnc(SCC(=O)Nc3ccccc3Cl)o2)cc1	0.64	i
O=Nc1c(O)n(Cc2c(Cl)cccc2Cl)c2ccccc12	0.3	i
COc1ccc(OC)c(C(=O)NC(CC(N)=O)c2ccc(NC(C)C)c([N+](=O)[O-])c2)c1 (centres undefined)	-9.64	-9.64*
COc1ccc(N=C2SC(C(=O)N3CCN(c4ccccc4)CC3)CC(=O)N2C)cc1 (centres undefined)	1.33	i
CC(C)(C)NC(=O)C(=O)NNC(=O)COc1ccc(Br)cc1	6.23*	i
COc1ccc(CNC(=O)CN(C)S(=O)(=O)c2ccc(Cl)cc2)cc1	.	i
CC12CCC(=O)N1C(C(=O)NCc1ccccc1Cl)CS2 (centres undefined)	-5.84	-5.84*
CCOc1ccc(S(=O)(=O)N(CC)CC(=O)N2CCOCC2)cc1C	1.18	i
OC1CCN(c2c3c(nc4cc(-c5cccc(F)c5)nn24)CCCC3)CC1	.	i
Cc1ccc(-c2cc(C(F)F)n3ncc(C(=O)N4CCN(c5ccccn5)CC4)c3n2)cc1	-5.7	-5.7*
O=C(O)c1cncc(C#CCC2CCCCC2)c1	.	i
N#Cc1cc([N+](=O)[O-])c(-n2nnc3ccccc32)c([N+](=O)[O-])c1	-5.73	-5.73*
COc1cccc(OCc2cc(C3Nc4ccccc4C(=O)N3Cc3ccco3)ccc2OC)c1 (centres undefined)	-5.87	-5.87*
CCN(CC)S(=O)(=O)c1ccc(S(=O)(=O)N2CCC(N3CCCCC3)CC2)cc1	0.05	i
COC(=O)C1CN(C(=O)COc2ccc(Cl)cc2C)c2ccccc2O1 (centres undefined)	-6.97	-6.97*
Cc1ccc(C)c(NC(=O)C2CCCN(S(=O)(=O)c3c(C)nn(C)c3C)C2)c1 (centres undefined)	.	i
CN(Cc1ccccc1)C(=O)c1ccco1	0.04	i
Cc1ccc(CNC(=O)[C@H](C)N2C(=O)N3CCc4c([nH]c5ccccc45)[C@@]3(C)C2=O)cc1	0.06	i
CCC(C(=O)NC1CCCC1)N(C(=O)Cn1nnc(-c2ccc(C)o2)n1)c1ccc(F)cc1 (centres undefined)	.	i
CCC(C)(C)n1nnnc1C(c1cccc(C#N)c1)N1CCN(c2cc(C)ccc2C)CC1 (centres undefined)	-5.84	-5.84*
